Laboratory results taken from paper PMC8222333, “AsCas12a ultra nuclease facilitates the rapid generation of therapeutic cell medicines”.

B1: TCGA (dsDNA)
DNA 1: GCTATCTAGTGCTCAGTACGCACTGTCGAAGGAAACTTCTGGCAGGACCAGGTCATGAGATCGGAAGAGCACACGTCTGAACTCCAGTCA
DNA 2: TGACTGGAGTTCAGACGTGTGCTCTTCCGATCTCATGACCTGGTCCTGCCAGAAGTTTCCTTCGACAGTGCGTACTGAGCACTAGATAGC
RNA: AAUUUCUACUCUUGUAGAUAGGAAACUUCUGGCAGGACC
B2: TGGA (dsDNA)
DNA 1: GCTATCTAGTGCTCAGTACGCACTGTGGAAGGAAACTTCTGGCAGGACCAGGTCATGAGATCGGAAGAGCACACGTCTGAACTCCAGTCA
DNA 2: TGACTGGAGTTCAGACGTGTGCTCTTCCGATCTCATGACCTGGTCCTGCCAGAAGTTTCCTTCCACAGTGCGTACTGAGCACTAGATAGC
RNA: AAUUUCUACUCUUGUAGAUAGGAAACUUCUGGCAGGACC
B3: TCGT (dsDNA)
DNA 1: GCTATCTAGTGCTCAGTACGCACTGTCGTAGGAAACTTCTGGCAGGACCAGGTCATGAGATCGGAAGAGCACACGTCTGAACTCCAGTCA
DNA 2: TGACTGGAGTTCAGACGTGTGCTCTTCCGATCTCATGACCTGGTCCTGCCAGAAGTTTCCTACGACAGTGCGTACTGAGCACTAGATAGC
RNA: AAUUUCUACUCUUGUAGAUAGGAAACUUCUGGCAGGACC
B4: TGTG (dsDNA)
DNA 1: GCTATCTAGTGCTCAGTACGCACTGTGTGAGGAAACTTCTGGCAGGACCAGGTCATGAGATCGGAAGAGCACACGTCTGAACTCCAGTCA
DNA 2: TGACTGGAGTTCAGACGTGTGCTCTTCCGATCTCATGACCTGGTCCTGCCAGAAGTTTCCTCACACAGTGCGTACTGAGCACTAGATAGC
RNA: AAUUUCUACUCUUGUAGAUAGGAAACUUCUGGCAGGACC
B5: TCTT (dsDNA)
DNA 1: GCTATCTAGTGCTCAGTACGCACTGTCTTAGGAAACTTCTGGCAGGACCAGGTCATGAGATCGGAAGAGCACACGTCTGAACTCCAGTCA
DNA 2: TGACTGGAGTTCAGACGTGTGCTCTTCCGATCTCATGACCTGGTCCTGCCAGAAGTTTCCTAAGACAGTGCGTACTGAGCACTAGATAGC
RNA: AAUUUCUACUCUUGUAGAUAGGAAACUUCUGGCAGGACC
B6: TGAA (dsDNA)
DNA 1: GCTATCTAGTGCTCAGTACGCACTGTGAAAGGAAACTTCTGGCAGGACCAGGTCATGAGATCGGAAGAGCACACGTCTGAACTCCAGTCA
DNA 2: TGACTGGAGTTCAGACGTGTGCTCTTCCGATCTCATGACCTGGTCCTGCCAGAAGTTTCCTTTCACAGTGCGTACTGAGCACTAGATAGC
RNA: AAUUUCUACUCUUGUAGAUAGGAAACUUCUGGCAGGACC
B7: TGGT (dsDNA)
DNA 1: GCTATCTAGTGCTCAGTACGCACTGTGGTAGGAAACTTCTGGCAGGACCAGGTCATGAGATCGGAAGAGCACACGTCTGAACTCCAGTCA
DNA 2: TGACTGGAGTTCAGACGTGTGCTCTTCCGATCTCATGACCTGGTCCTGCCAGAAGTTTCCTACCACAGTGCGTACTGAGCACTAGATAGC
RNA: AAUUUCUACUCUUGUAGAUAGGAAACUUCUGGCAGGACC
B8: TCGC (dsDNA)
DNA 1: GCTATCTAGTGCTCAGTACGCACTGTCGCAGGAAACTTCTGGCAGGACCAGGTCATGAGATCGGAAGAGCACACGTCTGAACTCCAGTCA
DNA 2: TGACTGGAGTTCAGACGTGTGCTCTTCCGATCTCATGACCTGGTCCTGCCAGAAGTTTCCTGCGACAGTGCGTACTGAGCACTAGATAGC
RNA: AAUUUCUACUCUUGUAGAUAGGAAACUUCUGGCAGGACC

Each binder was assayed against dAsCas12a Ultra (Acidaminococcus sp., UniProt U2UMQ6 1-1307, M537R;F870L;D908A;E993A;D1235A) (assay: Spec-seq (native PAGE EMSA with sequencing of bound and unbound); 25 mM Tris-HCl pH 7.4, 150 mM KCl, 5 mM MgCl2, 10% glycerol, 1 mM DTT, 40 ng/uL salmon sperm DNA; 400 nM Cas12a, 480 nM crRNA, 50 nM library, 37 C 1 h; native PAGE at room temperature; high values mean tight binding). Settings: protein: recombinant.

Binder | binding signal
B1 | -8.77 lnKA
B2 | -8 lnKA
B3 | -8.83 lnKA
B4 | -7.7 lnKA
B5 | -6.94 lnKA
B6 | -8.9 lnKA
B7 | -8.76 lnKA
B8 | -7.42 lnKA

Each binder was assayed against dAsCas12a E174R (Acidaminococcus sp., UniProt U2UMQ6 1-1307, E174R;D908A;E993A;D1235A) in the same assay as above. Settings: protein: recombinant.

Binder | binding signal
B1 | -8.54 lnKA
B3 | -8.58 lnKA
B4 | -8.19 lnKA
B5 | -6.26 lnKA
B8 | -7.83 lnKA

What follows are binders tested against dAsCas12a S542R (Acidaminococcus sp., UniProt U2UMQ6 1-1307, S542R;D908A;E993A;D1235A) in the same assay as above. Settings: protein: recombinant.

Binder | binding signal
B1 | -7.61 lnKA
B2 | -7.85 lnKA
B3 | -8.35 lnKA
B4 | -7.46 lnKA
B5 | -7.22 lnKA
B6 | -8.33 lnKA
B7 | -8.26 lnKA
B8 | -7.58 lnKA

Each binder was assayed against d-enCas12a (Acidaminococcus sp., UniProt U2UMQ6 1-1307, E174R;S542R;K548R;D908A;E993A;D1235A) in the same assay as above. Settings: protein: recombinant.

Binder | binding signal
B1 | -5.86 lnKA
B2 | -5.44 lnKA
B3 | -5.85 lnKA
B4 | -2.08 lnKA
B5 | -5.44 lnKA
B6 | -5.68 lnKA
B7 | -5.72 lnKA
B8 | -5.36 lnKA

The binders below were run against d-enCas12a-Ultra (Acidaminococcus sp., UniProt U2UMQ6 1-1307, E174R;S542R;K548R;M537R;F870L;D908A;E993A;D1235A) in the same assay as above. Settings: protein: recombinant.

Binder | binding signal
B1 | -3.33 lnKA
B2 | -3.27 lnKA
B3 | -3.4 lnKA
B4 | -0.568 lnKA
B5 | -2.4 lnKA
B6 | -3.27 lnKA
B7 | -3.36 lnKA
B8 | -2.95 lnKA

The binders below were run against dAsCas12a K548R (Acidaminococcus sp., UniProt U2UMQ6 1-1307, K548R;D908A;E993A;D1235A) in the same assay as above. Settings: protein: recombinant.

Binder | binding signal
B4 | -8.2 lnKA
